Results taken from ChEMBL document CHEMBL4513216, “Probing the Open Global Health Chemical Diversity Library for Multistage-Active Starting Points for Next-Generation Antimalarials” (ACS Infect Dis, 2020).
The whole screen tested about 69,000 compounds, of which about 8,600 (12%) showed an effect of 50% or more. This excerpt belongs to a sample that is enriched for strong results.

These molecules were tested on Plasmodium berghei (assay: Screen against P. berghei liver stage (PbLuc), transformed with Luciferase, at 10uM). Details: tested at 10 uM.
Format: functional, HepG2

Compared with `CCOCc1nn(CC2CC2)c2c1CN(Cc1cccs1)CC2`, `COCc1nn(CC2CC2)c2c1CN(Cc1cccs1)CC2` is lower in INHIBITION: 64.7% for the first, -97.2% for the second.

Going from `CCOCc1nn(C)c2c1CN(Cc1cccs1)CC2` to `Cc1nnc(CN(C)C2CCN(CCc3cccs3)C2)n1C` (stereo not drawn), the INHIBITION falls from 32.1% to 21.8%.

Going from `O=C(c1ccc(O)cn1)N1CCOC(Cc2cccc(C(F)(F)F)c2)C1` (stereo not drawn) to `O=C(c1n[nH]cc1Cl)N1CCOC(Cc2cccc(C(F)(F)F)c2)C1` (stereo not drawn), the INHIBITION rises from -9.29% to 75.9%.

First: CC(=O)N1CCOC(Cc2cccc(C(F)(F)F)c2)C1 (stereo not drawn)
Second: CC(=O)N1CCC(Nc2ccc(Br)cc2C#N)C1 (stereo not drawn)
The INHIBITION of the first is lower: 7.1% for the first, 7.39% for the second.

First: CN(C(=O)Nc1ccncc1)C1CCN(c2ccccc2)C1=O (stereo not drawn)
Second: O=C(Nc1cc(-c2ccccc2)on1)N1CC[C@H](O)C1
The INHIBITION of the first is higher: 41.3% for the first, -51.7% for the second.

Compared with `CN1C(=O)COc2ccc(NC(=O)CCc3nc4cccnc4[nH]3)cc21`, `NC(=O)C1CCN(c2nc3nccc(-c4cccnc4)c3c(=O)[nH]2)CC1` is higher in INHIBITION: 39.7% for the first, 47.4% for the second.

First: CCC(=O)NC1CCCN(C(=O)Nc2cc(-c3ccccc3)on2)C1 (stereo not drawn)
Second: O=C(Nc1cc(-c2ccccc2)on1)N1CCN(CCO)CC1
The INHIBITION of the first is higher: 52.6% for the first, 43.9% for the second.

Compared with `Cc1nnc(NC(=O)NCCN(C(=O)OC(C)(C)C)C2CC2)s1`, `COc1ccccc1C(C)(C)NC(=O)NCCC(=O)NC1CCCC1` is higher in INHIBITION: 4.34% for the first, 19.7% for the second.

First: O=C1CCN(CCS(=O)(=O)c2ccc(Cl)cc2)CCN1
Second: O=C(O)c1cc(NS(=O)(=O)c2ccc(Cl)s2)ccc1N1CCOCC1
The INHIBITION of the first is lower: 7.43% for the first, 20% for the second.

First: COCCNC(=O)[C@H]1C[C@@H]2CCN(c3ccncn3)C[C@H]2O1
Second: COc1cccc2c1ccn2CCNC(=O)C1CCC1
The INHIBITION of the first is higher: 7.53% for the first, -46.8% for the second.

Going from `Cc1cc2n(n1)CC(CNCc1ccc(N3CCOCC3)nc1)CN2` (stereo not drawn) to `Cc1ccc(OCC2CCCN(C(=O)CN3CCOCC3)C2)cc1` (stereo not drawn), the INHIBITION rises from -2.143% to 56.5%.

Going from `Cc1cccnc1CCNC(=O)CC1C(=O)NCCN1CCC(C)C` (stereo not drawn) to `Cc1ccc(OCC2CCCN(C(=O)CCn3ccccc3=O)C2)cc1` (stereo not drawn), the INHIBITION rises from -23% to 18.5%.

First: CCCn1nccc1-c1cc(C2CCN(S(C)(=O)=O)CC2)ccn1
Second: Cn1nccc1-c1cc(C2CCN(S(C)(=O)=O)CC2)ccn1
The INHIBITION of the first is higher: 55.6% for the first, 42.4% for the second.

First: CCCn1nccc1-c1cc(C2CCN(C(C)=O)CC2)ccn1
Second: Cc1cc(C(=O)N2CCN(C)CC2)nn1CC(=O)NCc1ccccn1
The INHIBITION of the first is higher: 12.3% for the first, 1.95% for the second.

Compared with `COCC1c2nnn(CC3CC3)c2CCN1C(=O)c1ccnnc1` (stereo not drawn), `COCC1c2nnn(CC3CC3)c2CCN1C(=O)c1cccn1C` (stereo not drawn) is lower in INHIBITION: -16.2% for the first, -56.2% for the second.

Compared with `COCC1c2nnn(CC3CC3)c2CCN1C(=O)c1sccc1C` (stereo not drawn), `O=C(NCC1CC1)C1CN(Cc2cccs2)Cc2ccnn2C1` (stereo not drawn) is lower in INHIBITION: 72.3% for the first, -19.1% for the second.

Going from `Cc1ccc(OCC2CCCN(C(=O)Cn3ccccc3=O)C2)cc1` (stereo not drawn) to `Cc1ccc(OCC2CCCN(Cc3ccc(CO)o3)C2)cc1` (stereo not drawn), the INHIBITION rises from 18.5% to 22.3%.

Compared with `Cc1ccc(OCC2CCCN(c3nc(CO)cs3)C2)cc1` (stereo not drawn), `Cc1ccc(OCC2CCCN(CC3CCOCC3)C2)cc1` (stereo not drawn) is higher in INHIBITION: 34.4% for the first, 51.1% for the second.

Compared with `Cc1ccc(N2CCC3(CC2)CNC(=O)CO3)nn1`, `CN(Cc1nnc(C2CC2)o1)C1CCCN(c2cccnn2)C1` (stereo not drawn) is lower in INHIBITION: 21.7% for the first, -9.76% for the second.

Compared with `O=C(NC[C@H]1OC[C@@H]2CN(Cc3ccco3)CC[C@@H]21)c1cscn1`, `COc1ccccc1CC(=O)N1C[C@@H]2CC[C@H]1CN(Cc1cscn1)C2` is higher in INHIBITION: -72% for the first, 29.6% for the second.

Compared with `COCCCN1CCCC(c2nccn2CC2CCC2)C1` (stereo not drawn), `Cc1cnc(CN2CCC(N(C)Cc3nnc(C4CC4)n3C)C2)cn1` (stereo not drawn) is lower in INHIBITION: 42.8% for the first, 27.5% for the second.

First: CC(C)(C)c1nnnn1CC(=O)N(CCC#N)c1ccccc1
Second: CN(C(=O)Cn1nnnc1C(C)(C)C)c1ccccc1
The INHIBITION of the first is higher: 65.6% for the first, 50.8% for the second.

Going from `CC(=O)N(C)c1nc(Cn2nnnc2C(C)(C)C)cs1` to `CN(CCC#N)C(=O)Cn1nnnc1C(C)(C)C`, the INHIBITION rises from 24.2% to 61.9%.

Going from `N#CCCN(C(=O)CN1CCCC1C1CCCCC1)c1ccccc1` (stereo not drawn) to `CN(CC(=O)N(CCC#N)c1ccccc1)C1CCc2ccccc21` (stereo not drawn), the INHIBITION rises from 5.14% to 28.9%.

Going from `CN(C(=O)Cn1nc(-c2ccc(F)cc2)oc1=O)c1ccccc1` to `CN(C(=O)Cn1nc(-c2ccccc2Cl)ccc1=O)C1CCS(=O)(=O)C1` (stereo not drawn), the INHIBITION rises from 42.6% to 48.1%.

Going from `Cc1nc(CN2CCCN(CC(=O)N(C)CCC#N)CC2)no1` to `Cc1cc(C)n(CC2CCCN2CC(=O)N(C)CCC#N)n1` (stereo not drawn), the INHIBITION falls from 36.5% to 36.1%.

Compared with `CCCSc1ncc(Cl)c(C(=O)NC(CCSC)C(=O)O)n1` (stereo not drawn), `O=C(CSc1nc2c(cnn2CCO)c(=O)[nH]1)NC1CCCCC1` is higher in INHIBITION: 26.3% for the first, 39.2% for the second.

First: CCN1C(=O)CCC12CCN(C(=O)c1ccco1)CC2
Second: CCN1CCn2c(C)cnc2C12CCN(C(=O)CC(C)C)CC2
The INHIBITION of the first is higher: 27.2% for the first, -0.182% for the second.

Compared with `CC[C@H](C)Nc1nccc(-c2cnc3sc(C)cn3c2=O)n1`, `O=c1[nH]c(NC2CCCC2)nc2nccc(-c3cccs3)c12` is higher in INHIBITION: 39.7% for the first, 52.2% for the second.

Compared with `CCC(=O)N1CCc2c(O)nc(C3CCCCN3C(=O)C3CC3)nc2C1` (stereo not drawn), `O=C(NCCS(=O)(=O)N1CCN(c2ncccn2)CC1)C1CCCC1` is lower in INHIBITION: -7.6% for the first, -33.5% for the second.

Going from `NC(=O)C1CCN(c2nc3nccc(-c4ccncc4)c3c(=O)[nH]2)CC1` to `O=c1[nH]c(NC2CCCC2)nc2nccc(-c3ccsc3)c12`, the INHIBITION rises from 41.6% to 61.1%.

First: O=c1[nH]c(NC2CCCC2)nc2nccc(-c3ccco3)c12
Second: O=C(O)Cn1nc(C2CC2)c2c(-c3cccs3)ccnc21
The INHIBITION of the first is lower: -37.9% for the first, 11.6% for the second.

Compared with `Cc1ccc(S(=O)(=O)N2CSCC2C(=O)NCC(F)(F)F)cc1C` (stereo not drawn), `Cc1ccc(C(=O)NS(C)(=O)=O)cc1I` is higher in INHIBITION: -27.9% for the first, 32.3% for the second.

First: Cc1noc(C(C)N2CCN(CCN3CCCC3=O)CC2)n1 (stereo not drawn)
Second: CCOCCN1CCN(Cc2csc(-c3cnn(C)c3)n2)CC1
The INHIBITION of the first is lower: -29.1% for the first, -22.1% for the second.

First: O=C(COCCOc1ccccc1)Nc1ccnn1CC1CCOC1 (stereo not drawn)
Second: O=C(COCc1ccccc1Cl)Nc1ccnn1CC1CCOC1 (stereo not drawn)
The INHIBITION of the first is higher: 69.9% for the first, 42.1% for the second.

Compared with `O=C(Cn1ncc2ccccc21)Nc1ccnn1CC1CCOC1` (stereo not drawn), `Cc1nc(C)n(CC2CN(Cc3cccc4ccccc34)CCO2)n1` (stereo not drawn) is higher in INHIBITION: 36.5% for the first, 37.4% for the second.

Going from `N#Cc1cc(Br)ccc1NC1CCN(CC(N)=O)CC1` to `CN1CC(Nc2ccc(Br)cc2C#N)CCC1=O` (stereo not drawn), the INHIBITION rises from 45.4% to 58.9%.

Compared with `O=C(CCNS(=O)(=O)c1ccc(F)c(F)c1)NCc1ccoc1`, `NC(=O)COc1ccc(CNCc2ccc(F)cc2)cc1` is lower in INHIBITION: 35.4% for the first, 9.52% for the second.

First: O=C(N[C@H]1CN(Cc2ccsc2)[C@@H]2CCCO[C@H]12)C1CC1
Second: Cc1nc(CNCC2CN(C3CC3)CCO2)cs1 (stereo not drawn)
The INHIBITION of the first is higher: 48.2% for the first, 27.4% for the second.

First: Cc1ccc(C(=O)NS(C)(=O)=O)cc1S(C)(=O)=O
Second: Cc1cc(C(=O)NS(C)(=O)=O)ccc1I
The INHIBITION of the first is lower: 1.79% for the first, 52% for the second.

Going from `Cc1cc(N2CCN(C(=O)[C@@H]3C[C@H]4C=C[C@@H]3C4)CC2)nc2ccccc12` to `Cc1cc(C)n(CC2CN(Cc3nc4ccccc4s3)CCO2)n1` (stereo not drawn), the INHIBITION rises from -13.2% to 79.9%.

Compared with `CC(C(=O)NC1CC1)N1CCN(Cc2ccn(C)c(=O)c2)CC1` (stereo not drawn), `OCCn1cc(CN2CCN(CCOc3ccccc3)CC2)cn1` is higher in INHIBITION: 7.42% for the first, 37.5% for the second.

First: OCCn1cc(CN2CCN(CCOc3ccc(F)cc3)CC2)cn1
Second: OCCn1cc(CN2CCN(CCOCC(F)(F)F)CC2)cn1
The INHIBITION of the first is lower: 39.5% for the first, 54.9% for the second.

First: NC(=O)NC(=O)CN1CCN(c2nccs2)CC1
Second: Cc1ccc(CNC(=O)CN2CCCCC2Cn2cncn2)s1 (stereo not drawn)
The INHIBITION of the first is higher: 24% for the first, -1.14% for the second.

First: CCn1c(C)nnc1CN(C)C1CCN(Cc2cnc(C)cn2)C1 (stereo not drawn)
Second: Cc1cnc(CN2CCC(N(C)Cc3nnc(C)n3C)C2)cn1 (stereo not drawn)
The INHIBITION of the first is lower: -7.48% for the first, 62.3% for the second.

First: Cc1cc(C)n(CCN2CCC(N(C)Cc3noc(C4CC4)n3)C2)n1 (stereo not drawn)
Second: Cc1cc(CN2CCC(N(C)Cc3noc(C4CC4)n3)C2)on1 (stereo not drawn)
The INHIBITION of the first is higher: 68.5% for the first, 19.5% for the second.

Going from `Cc1cc(C)n(CCN2CCC(N(C)Cc3nnc(C)n3C)C2)n1` (stereo not drawn) to `Cc1nnc(CN(C)C2CCN(Cc3nnc(C4CCC4)o3)C2)n1C` (stereo not drawn), the INHIBITION falls from 54.6% to 40.9%.

Going from `Cc1ccc(CCN2CCC(N(C)Cc3noc(C4CC4)n3)C2)cc1` (stereo not drawn) to `CCc1nc(CN(C)C2CCN(Cc3cnc(C)cn3)C2)no1` (stereo not drawn), the INHIBITION rises from 27.9% to 67.5%.

Compared with `CCc1nc(CN(C(C)=O)C2CCN(Cc3cnc(C)cn3)C2)no1` (stereo not drawn), `CCc1nc(CN2CCCC(N(C)Cc3cnc(C)cn3)C2)no1` (stereo not drawn) is higher in INHIBITION: 12.4% for the first, 24.3% for the second.

First: COc1cc(C(=O)N2CC3(CCNCC3)c3cc(Cl)ccc32)ccn1
Second: CCOCC1CN(Cc2ccc3c(c2)OCO3)Cc2nccn2C1 (stereo not drawn)
The INHIBITION of the first is lower: -17.1% for the first, 29% for the second.

First: Cc1nc(CN2CCC(N(C)Cc3nnc(C4CC4)n3C)C2)cs1 (stereo not drawn)
Second: Cc1nc(C)n(CC2CN(Cc3nc4ccccc4n3C)CCO2)n1 (stereo not drawn)
The INHIBITION of the first is lower: 7.12% for the first, 22.3% for the second.

Compared with `CNC(=O)COc1c(F)cc(Br)cc1C(C)=O`, `COC(=O)COc1c(F)cc(Br)cc1C(C)=O` is lower in INHIBITION: 9.04% for the first, 8.24% for the second.

Compared with `CC(=O)c1cc(Br)cc(F)c1OCC(=O)NC(C)C`, `Cc1cc(C)n(CC2CN(Cc3cnc(C)s3)CCO2)n1` (stereo not drawn) is lower in INHIBITION: 56.9% for the first, 28.8% for the second.

Compared with `Cc1cc(C)n(CC2CN(Cc3ccccn3)CCO2)n1` (stereo not drawn), `Cc1nc(C)n(CC2CN(Cc3nc4ccccc4s3)CCO2)n1` (stereo not drawn) is higher in INHIBITION: 12.415% for the first, 92.3% for the second.
